Results from PubChem BioAssay AID1159580 (chemical genetic matrix, 2015).
Among all 5,500 compounds or so, about 2,000 (36%) were called active. About 18% were inconclusive and are not listed. The list shows a part of the results. Values without a mark were called inactive. Cut-off read from the data, not from the text of the source: active = normalized growth mostly below about 0.91 (no sharp cut-off); inconclusive = no clear call, values can overlap the other calls; inactive = mostly above about 0.92.

Assay: chemical genetic growth profiling, strain panel (AID 1159580);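 note: tested at 20 µM; growth read once vehicle control cultures reached saturation at 30 °C; 1 = growth at the plate median or of vehicle wells; lower values mean less growth of the strain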
Details: growth OD
[1] = S. cerevisiae deletion strains, locus YDL101C, strain DUN1, stronger effect = lower value
[2] = S. cerevisiae deletion strains, locus YHR030C, strain SLT2, stronger effect = lower value

**Q.** For `CC(C)(C)OC(=O)C(C)(C)S(=O)(=O)c1ccc(Cl)cc1`, which normalized growth (S. cerevisiae deletion strains, locus YAL013W, strain DEP1, stronger effect = lower value) is on record?
**A.** 1.01

**Q.** What about the normalized growth (S. cerevisiae deletion strains, locus YBR229C, strain ROT2, stronger effect = lower value) of the same compound?
**A.** 0.983

**Q.** And the normalized growth (S. cerevisiae deletion strains, locus YCL061C, strain MRC1, stronger effect = lower value)?
**A.** 0.979

**Q.** What about the normalized growth [1] of the same compound?
**A.** 0.977

**Q.** What about the normalized growth (S. cerevisiae deletion strains, locus YDL134C, strain PPH21, stronger effect = lower value) of the same compound?
**A.** 0.995

**Q.** And the normalized growth (S. cerevisiae deletion strains, locus YDR150W, strain NUM1, stronger effect = lower value)?
**A.** 0.992

**Q.** What about the normalized growth (S. cerevisiae deletion strains, locus YEL061C, strain CIN8, stronger effect = lower value) of the same compound?
**A.** 1

**Q.** And the normalized growth (S. cerevisiae deletion strains, locus YGR078C, strain PAC10, stronger effect = lower value)?
**A.** 0.992

**Q.** What about the normalized growth [2] of the same compound?
**A.** 0.955

**Q.** And the normalized growth (S. cerevisiae deletion strains, locus YHR087W, strain rtc3, stronger effect = lower value)?
**A.** 1.01

**Q.** What about the normalized growth (S. cerevisiae deletion strains, locus YJR075W, strain HOC1, stronger effect = lower value) of the same compound?
**A.** 0.973

**Q.** What about the normalized growth (S. cerevisiae deletion strains, locus YKL190W, strain CNB1, stronger effect = lower value) of the same compound?
**A.** 0.994

**Q.** What about the normalized growth (S. cerevisiae deletion strains, locus YLR039C, strain RIC1, stronger effect = lower value) of the same compound?
**A.** 0.958

**Q.** What about the normalized growth (S. cerevisiae deletion strains, locus YLR058C, strain SHM2 (second series), stronger effect = lower value) of the same compound?
**A.** 1.01

**Q.** What about the normalized growth (S. cerevisiae deletion strains, locus YLR085C, strain ARP6, stronger effect = lower value) of the same compound?
**A.** 1.05

**Q.** What about the normalized growth (S. cerevisiae deletion strains, locus YLR262C, strain YPT6, stronger effect = lower value) of the same compound?
**A.** 0.927

**Q.** What about the normalized growth (S. cerevisiae deletion strains, locus YML094W, strain GIM5, stronger effect = lower value) of the same compound?
**A.** 0.987

**Q.** What about the normalized growth (S. cerevisiae deletion strains, locus YMR219W, strain ESC1, stronger effect = lower value) of the same compound?
**A.** 0.995

**Q.** And the normalized growth (S. cerevisiae deletion strains, locus YMR263W, strain SAP30, stronger effect = lower value)?
**A.** 0.992

**Q.** And the normalized growth (S. cerevisiae deletion strains, locus YNL153C, strain GIM3, stronger effect = lower value)?
**A.** 0.98

**Q.** What about the normalized growth (S. cerevisiae deletion strains, locus YNL298W, strain CLA4 (second series), stronger effect = lower value) of the same compound?
**A.** 1.02

**Q.** And the normalized growth (S. cerevisiae deletion strains, locus YNL322C, strain KRE1, stronger effect = lower value)?
**A.** 0.984

**Q.** What about the normalized growth (S. cerevisiae deletion strains, locus YNR030W, strain Alg12, stronger effect = lower value) of the same compound?
**A.** 0.983

**Q.** What about the normalized growth (S. cerevisiae deletion strains, locus YOL006C, strain TOP1, stronger effect = lower value) of the same compound?
**A.** 1.01

**Q.** What about the normalized growth (S. cerevisiae deletion strains, locus YPL055C, strain LGE1, stronger effect = lower value) of the same compound?
**A.** 1.02

**Q.** And the normalized growth (S. cerevisiae deletion strains, locus YPL241C, strain CIN2, stronger effect = lower value)?
**A.** 1.01

**Q.** And the normalized growth (S. cerevisiae deletion strains, locus YPR135W, strain CTF4, stronger effect = lower value)?
**A.** 1.04

**Q.** And the normalized growth (S. cerevisiae strains, strain wild type, stronger effect = lower value)?
**A.** 1

**Q.** For `O=[N+]([O-])c1ccc(S(=O)(=O)c2ccccc2)nc1S(=O)(=O)c1ccccc1`, which normalized growth (S. cerevisiae deletion strains, locus YAR019C, strain CDC15, stronger effect = lower value) is on record?
**A.** 0.882 (active)

**Q.** What about the normalized growth (S. cerevisiae deletion strains, locus YBL105C, strain PKC1, stronger effect = lower value) of the same compound?
**A.** 0.914

**Q.** What about the normalized growth (S. cerevisiae deletion strains, locus YBR135W, strain CKS1, stronger effect = lower value) of the same compound?
**A.** 0.903

**Q.** And the normalized growth (S. cerevisiae deletion strains, locus YBR136W, strain MEC1, stronger effect = lower value)?
**A.** 0.93

**Q.** And the normalized growth (S. cerevisiae deletion strains, locus YBR160W, strain CDC28, stronger effect = lower value)?
**A.** 0.915

**Q.** And the normalized growth (S. cerevisiae deletion strains, locus YDL017W, strain CDC7, stronger effect = lower value)?
**A.** 0.942

**Q.** And the normalized growth (S. cerevisiae deletion strains, locus YDL028C, strain MPS1, stronger effect = lower value)?
**A.** 0.972

**Q.** And the normalized growth [1]?
**A.** 0.922

**Q.** What about the normalized growth (S. cerevisiae deletion strains, locus YDL108W, strain KIN28, stronger effect = lower value) of the same compound?
**A.** 0.94

**Q.** And the normalized growth (S. cerevisiae deletion strains, locus YDL132W, strain cdc53, stronger effect = lower value)?
**A.** 0.931

**Q.** And the normalized growth (S. cerevisiae deletion strains, locus YDL214C, strain PRR2, stronger effect = lower value)?
**A.** 0.393 (active)

**Q.** And the normalized growth (S. cerevisiae deletion strains, locus YDR052C, strain DBF4, stronger effect = lower value)?
**A.** 0.942

**Q.** And the normalized growth (S. cerevisiae deletion strains, locus YDR054C, strain cdc34, stronger effect = lower value)?
**A.** 0.904

**Q.** What about the normalized growth (S. cerevisiae deletion strains, locus YDR226W, strain ADK1, stronger effect = lower value) of the same compound?
**A.** 0.904

**Q.** What about the normalized growth (S. cerevisiae deletion strains, locus YDR477W, strain SNF1, stronger effect = lower value) of the same compound?
**A.** 0.473 (active)

**Q.** What about the normalized growth (S. cerevisiae deletion strains, locus YER123W, strain YCK3, stronger effect = lower value) of the same compound?
**A.** 0.223 (active)

**Q.** What about the normalized growth (S. cerevisiae deletion strains, locus YER133W, strain GLC7, stronger effect = lower value) of the same compound?
**A.** 0.361 (active)

**Q.** What about the normalized growth (S. cerevisiae deletion strains, locus YFL009W, strain cdc4, stronger effect = lower value) of the same compound?
**A.** 0.918

**Q.** And the normalized growth (S. cerevisiae deletion strains, locus YFL029C, strain CAK1, stronger effect = lower value)?
**A.** 0.885

**Q.** What about the normalized growth (S. cerevisiae deletion strains, locus YFR003C, strain YPI1, stronger effect = lower value) of the same compound?
**A.** 0.974

**Q.** What about the normalized growth (S. cerevisiae deletion strains, locus YFR019W, strain FAB1, stronger effect = lower value) of the same compound?
**A.** 0.62 (active)

**Q.** What about the normalized growth (S. cerevisiae deletion strains, locus YFR028C, strain CDC14, stronger effect = lower value) of the same compound?
**A.** 0.893

**Q.** And the normalized growth (S. cerevisiae deletion strains, locus YGR040W, strain KSS1, stronger effect = lower value)?
**A.** 0.443 (active)

**Q.** And the normalized growth (S. cerevisiae deletion strains, locus YGR052W, strain FMP48, stronger effect = lower value)?
**A.** 0.353 (active)

**Q.** And the normalized growth (S. cerevisiae deletion strains, locus YGR092W, strain DBF2, stronger effect = lower value)?
**A.** 0.785

**Q.** What about the normalized growth [2] of the same compound?
**A.** 0.334 (active)

**Q.** And the normalized growth (S. cerevisiae deletion strains, locus YHR079C, strain IRE1, stronger effect = lower value)?
**A.** 0.88

**Q.** And the normalized growth (S. cerevisiae deletion strains, locus YHR082C, strain KSP1, stronger effect = lower value)?
**A.** 0.364 (active)

**Q.** And the normalized growth (S. cerevisiae deletion strains, locus YHR205W, strain SCH9, stronger effect = lower value)?
**A.** 0.47 (active)

**Q.** And the normalized growth (S. cerevisiae deletion strains, locus YIL147C, strain SLN1, stronger effect = lower value)?
**A.** 0.974

**Q.** What about the normalized growth (S. cerevisiae deletion strains, locus YJL095W, strain BCK1, stronger effect = lower value) of the same compound?
**A.** 0.401 (active)

**Q.** What about the normalized growth (S. cerevisiae deletion strains, locus YJR016C, strain ILV3, stronger effect = lower value) of the same compound?
**A.** 0.936

**Q.** And the normalized growth (S. cerevisiae deletion strains, locus YJR066W, strain TOR1 (second series), stronger effect = lower value)?
**A.** 0.438 (active)

**Q.** And the normalized growth (S. cerevisiae deletion strains, locus YJR066W, strain TOR1, stronger effect = lower value)?
**A.** 0.299 (active)

**Q.** And the normalized growth (S. cerevisiae deletion strains, locus YKL048C, strain ELM1, stronger effect = lower value)?
**A.** 0.948

**Q.** And the normalized growth (S. cerevisiae deletion strains, locus YKL101W, strain HSL1, stronger effect = lower value)?
**A.** 0.777

**Q.** And the normalized growth (S. cerevisiae deletion strains, locus YKL193C, strain SDS22, stronger effect = lower value)?
**A.** 0.871 (active)

**Q.** And the normalized growth (S. cerevisiae deletion strains, locus YKL203C, strain TOR2, stronger effect = lower value)?
**A.** 0.555 (active)

**Q.** And the normalized growth (S. cerevisiae deletion strains, locus YLR113W, strain HOG1, stronger effect = lower value)?
**A.** 0.184 (active)

**Q.** What about the normalized growth (S. cerevisiae deletion strains, locus YLR133W, strain CKI1, stronger effect = lower value) of the same compound?
**A.** 0.691 (active)

**Q.** And the normalized growth (S. cerevisiae deletion strains, locus YLR403W, strain SFP1, stronger effect = lower value)?
**A.** 0.748

**Q.** And the normalized growth (S. cerevisiae deletion strains, locus YML070W, strain DAK1, stronger effect = lower value)?
**A.** 0.433 (active)

**Q.** And the normalized growth (S. cerevisiae deletion strains, locus YMR001C, strain CDC5, stronger effect = lower value)?
**A.** 0.896

**Q.** And the normalized growth (S. cerevisiae deletion strains, locus YMR205C, strain PFK2 (second series), stronger effect = lower value)?
**A.** 0.785

**Q.** And the normalized growth (S. cerevisiae deletion strains, locus YMR277W, strain FCP1, stronger effect = lower value)?
**A.** 0.87 (active)

**Q.** And the normalized growth (S. cerevisiae deletion strains, locus YNL006W, strain LST8, stronger effect = lower value)?
**A.** 0.99

**Q.** What about the normalized growth (S. cerevisiae deletion strains, locus YNL020C, strain ARK1, stronger effect = lower value) of the same compound?
**A.** 0.874

**Q.** What about the normalized growth (S. cerevisiae deletion strains, locus YNL161W, strain CBK1, stronger effect = lower value) of the same compound?
**A.** 0.919

**Q.** And the normalized growth (S. cerevisiae deletion strains, locus YNL183C, strain NPR1, stronger effect = lower value)?
**A.** 0.178 (active)

**Q.** And the normalized growth (S. cerevisiae deletion strains, locus YNL207W, strain RIO2, stronger effect = lower value)?
**A.** 0.916

**Q.** What about the normalized growth (S. cerevisiae deletion strains, locus YNL222W, strain SSU72, stronger effect = lower value) of the same compound?
**A.** 0.915

**Q.** And the normalized growth (S. cerevisiae deletion strains, locus YOL078W, strain AVO1, stronger effect = lower value)?
**A.** 0.879 (active)

**Q.** And the normalized growth (S. cerevisiae deletion strains, locus YOL136C, strain PFK27, stronger effect = lower value)?
**A.** 0.533 (active)

**Q.** And the normalized growth (S. cerevisiae deletion strains, locus YOR061W, strain CKA2, stronger effect = lower value)?
**A.** 0.879

**Q.** And the normalized growth (S. cerevisiae deletion strains, locus YOR119C, strain RIO1, stronger effect = lower value)?
**A.** 0.442 (active)

**Q.** And the normalized growth (S. cerevisiae deletion strains, locus YOR231W, strain MKK1, stronger effect = lower value)?
**A.** 0.809

**Q.** What about the normalized growth (S. cerevisiae deletion strains, locus YOR329C, strain SCD5, stronger effect = lower value) of the same compound?
**A.** 0.973

**Q.** And the normalized growth (S. cerevisiae deletion strains, locus YPL153C, strain RAD53, stronger effect = lower value)?
**A.** 0.729

**Q.** What about the normalized growth (S. cerevisiae deletion strains, locus YPL204W, strain HRR25, stronger effect = lower value) of the same compound?
**A.** 0.706

**Q.** And the normalized growth (S. cerevisiae deletion strains, locus YPL209C, strain IPL1, stronger effect = lower value)?
**A.** 0.913

**Q.** And the normalized growth (S. cerevisiae deletion strains, locus YPL256C, strain CLN2, stronger effect = lower value)?
**A.** 0.293 (active)

**Q.** What about the normalized growth (S. cerevisiae deletion strains, locus YPR025C, strain CCL1, stronger effect = lower value) of the same compound?
**A.** 0.911

**Q.** What about the normalized growth (S. cerevisiae deletion strains, locus YPR106W, strain ISR1, stronger effect = lower value) of the same compound?
**A.** 0.921

**Q.** What about the normalized growth (S. cerevisiae deletion strains, locus YPR111W, strain DBF20, stronger effect = lower value) of the same compound?
**A.** 0.909

**Q.** What about the normalized growth (S. cerevisiae deletion strains, strain NNK1, stronger effect = lower value) of the same compound?
**A.** 0.938

**Q.** And the normalized growth (S. cerevisiae deletion strains, strain TSCII, stronger effect = lower value)?
**A.** 0.872 (active)
